Experimental data as given in the OligoGym collection.

target: CADM4; experiment: pooled miR-30 sensor sort-seq; sequence = guide strand; settings: shRNA
Also: reference of the scale not given here.

| Sequence | sensor-assay potency score (higher = more potent) |
| --- | --- |
| TTACGGTCCACACGAAACCGTA | -1.33 |
| TTCTGCCGTACCGAGCACCAGA | -1.21 |
| ACATATGATCAGAAACACCAGC | -1.09 |
| TTATTGGACGCCTCGCAAGTGT | -0.6 |
| AAGCTGGAAACGCTCATCCTTC | -1.15 |
| TTCTCTGTCTGTACTTCCTGTC | -0.0405 |
| TGGATGACAACTATGGACCCAT | -0.33 |
| TTGAAGAAGAGGGTCTGCCGGG | 0.128 |
| TTTCAGCTCCTTGCGGTCCCGG | -0.888 |
| TCTGTCTGTACTTCCTGTCCTG | 0.306 |

target: CALB1; experiment: as above; settings: shRNA

| Sequence | sensor-assay potency score (higher = more potent) |
| --- | --- |
| ATTATTAATATCCAGATCCTGT | -0.387 |
| TCTTGTTCAACTATATTTGTGA | 0.29 |
| TATAAAAGAAAATACAGCCTAC | -0.236 |
| TTAGGTCTGTATACTCGGCTAA | -0.144 |
| TTATTTTTTAGATACAGTGTAT | -0.499 |
| AAACAGTATAGAAACAAGCTGA | -0.0132 |
| TTTTGTGTCATCAACAGTCTTG | 0.226 |
| TAGGTCTGTATACTCGGCTAAT | -1.02 |
| TAAGCATAGACTTTCTTCTTTT | -0.786 |
| TATTTTTCCATCATCTCTTTGC | -0.281 |
| TTCTCTGACAGTAAGTTTGTTG | -0.382 |
| TATTCTTCTCGCACAGATCCTT | 0.132 |
| TAAATCTGTAATGAGACTGTTA | 0.457 |
| TTCGGTACAGCTTCCCTCCATC | -0.593 |
| TTCCCTTGTCACATCAACTTGA | 0.335 |
| TTTGTGTCATCAACAGTCTTGT | 0.294 |
| TATGTATCCATTGCCGTCCTGA | -0.391 |
| TTGATTGGTAAACTAAATCTGT | -0.119 |
| TTAGATACAGTGTATCACTAGC | 0.553 |
| TTTAAGAAGAAAATTCTCCTGC | 1.04 |
| TGTAATATTATTAATATCCAGA | -0.351 |
| ATTCTTCTCGCACAGATCCTTC | -1.06 |
| TGTCACATCAACTTGAACCGAT | 0.787 |
| TAAGCTTAGAAATATTTTGTGG | -0.267 |

target: CAMK2N1; experiment: as above; settings: shRNA

| Sequence | sensor-assay potency score (higher = more potent) |
| --- | --- |
| ATAACAACCCGCTTGCTCCGGC | -0.269 |
| TTCAATAACAACCCGCTTGCTC | 0.0759 |
| ATCATCTTCAATAACAACCCGC | -0.379 |
| AATAACAACCCGCTTGCTCCGG | -0.79 |
| TTGTTGGTGTCCTGCAGGCGGC | -1.65 |
